PubChem BioAssay (NCATS)
Results filed as inconclusive are left out. Values without a mark were called inactive. Active and inactive are the calls of the source. The call rests on the fitted dose curve.

target: Peroxisome proliferator-activated receptor delta (Homo sapiens) (UniProt Q03181); assay: qHTS assay for small molecule agonists of peroxisome proliferator-activated receptor delta signaling (AID 588534); conditions: HEK293T PPARdelta-UAS-bla, beta-lactamase ratio, 18 h; series mostly up to 76.7 µM; activation: at the top concentration;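 further: 0% = DMSO basal wells and 100% = positive control agonist at 10 µM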
Sequence (Q03181 whole entry, looked up): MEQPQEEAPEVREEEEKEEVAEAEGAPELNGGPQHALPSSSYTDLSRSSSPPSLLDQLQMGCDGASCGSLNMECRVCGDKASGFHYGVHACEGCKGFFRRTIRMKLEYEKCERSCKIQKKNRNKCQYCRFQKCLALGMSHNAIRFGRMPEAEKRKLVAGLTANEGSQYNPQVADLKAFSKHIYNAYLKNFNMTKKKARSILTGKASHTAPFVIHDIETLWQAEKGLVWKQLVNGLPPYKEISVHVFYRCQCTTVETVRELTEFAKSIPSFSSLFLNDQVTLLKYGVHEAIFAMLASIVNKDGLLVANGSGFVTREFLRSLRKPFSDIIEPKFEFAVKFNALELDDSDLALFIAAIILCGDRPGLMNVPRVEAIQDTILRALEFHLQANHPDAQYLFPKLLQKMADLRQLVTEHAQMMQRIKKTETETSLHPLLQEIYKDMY
Summary of the method: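 EC50 and efficacy values derive from Hill fits of a concentration series in a beta-lactamase reporter cell assay. Exposure is 18 hrs at 37 C, with CCF4 fluorescence as the readout.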

Compound	activation	outcome
C/C=C\c1ccc(OC)cc1	9.09%	–
O=C(O)c1cccc(Cl)c1Cl	2.81%	–
CCCCCCCCCCCCCCC(=O)OC	-3.73%	–
CCCCCCC(C)OC(=O)COc1nc(F)c(Cl)c(N)c1Cl (stereo not given)	-6.84%	–
OC1CCCCC1	6.65%	–
Cc1c(N)cccc1[N+](=O)[O-]	6.43%	–
CCOC(C)=O	8.97%	–
CCC(Cl)CC(Cl)C(Cl)C(Cl)C(Cl)C(C)Cl (stereo not given)	8.91%	–
O=C1OC(=O)c2ccccc21	-0.454%	–
CC(C)(O)CCC(C)(C)O	0.668%	–
CC(C)S	-4.95%	–
C[C@@H]1O[C@@H](O[C@@H]2[C@@H](O)[C@H](OCCc3ccc(O)c(O)c3)O[C@H](CO[C@@H]3O[C@H](CO)[C@@H](O)[C@H](O)[C@H]3O)[C@H]2OC(=O)/C=C/c2ccc(O)c(O)c2)[C@H](O)[C@H](O)[C@H]1O	-6.48%	–
CCC(C)c1ccccc1O (stereo not given)	–	inactive
CC(=O)Nc1cccc(N)c1	8.18%	–
Brc1ccc(Oc2ccc(Br)cc2)cc1	-3.25%	–
CC1=CC(=O)CC(C)(C)C1	3.31%	–
C=C(C#N)C(=O)OCC	0.705%	–
Nc1ccc(F)cc1F	0.773%	–
CC(C)CCCCOC(=O)c1ccccc1C(=O)OCCCCC(C)C	1.05%	–
Cc1cc(Nc2ccc(O)cc2)ccc1N	-2.68%	–

Compound	activation	outcome
C=CCOC(=O)CC(C)C	-6.24%	–
O=C(O)C(c1ccc(Cl)cc1)c1ccc(Cl)cc1	-12.7%	–
OCCNCCO	–	inactive
O=[N+]([O-])c1ccc2c(c1)Cc1ccccc1-2	-2.87%	–
c1ccc(OCCOc2ccccc2)cc1	-0.21%	–
Clc1nc2ccccc2nc1Cl	-0.829%	–
CCC1CO1 (stereo not given)	4.75%	–
C=CC(=O)OCC(C)OCC(C)OCC(C)OC(=O)C=C (stereo not given)	-1.67%	–
C/C=C(/C)C#N	3.11%	–
OC(CCl)CCl	9.83%	–
O=C1OC2(c3cc(Br)c(O)c(Br)c3Oc3c2cc(Br)c(O)c3Br)c2c(Cl)c(Cl)c(Cl)c(Cl)c21	-13.2%	–
CCCCN(CCCC)CCCC	-2.53%	–
N[C@@H]1[C@@H](O)[C@H](O)[C@@H](CO)O[C@H]1O	-0.472%	–
C=C(C)C(=O)OCCCCCCCCCCCC	4.53%	–
CCCCCCC(O)CCCCCCCCCCC(=O)OC (stereo not given)	1.82%	–
CC(C)C(=O)OC(=O)C(C)C	0.312%	–
CCCCCCCCCCCCCC(=O)OC	3.31%	–
CC(C)Cc1nccs1	5.24%	–
CN(C)c1cccc(O)c1	3.98%	–
CCCCC(CC)COC(C)=O (stereo not given)	-1.66%	–
